Source: ChEMBL document CHEMBL3988442, “University of Dundee, Small-Polar-MMV Screening Library” (2021)
For some assays here: Results with a measured potency or affinity are listed apart.

Key:
Design in all cases: scale not given: direction of the effect not stated beside the values
[1] = molecular target: Protein translocase subunit SecA (Escherichia coli (strain K12)) (UniProt P10408); experiment: Assay to Identify E. coli SecA ATPase Inhibitors; assay type: functional; details: 30 µM
[2] = molecular target: T1, Ubiquitin-activating enzyme e1, putative (Leishmania donovani (strain BPK282A1)) (UniProt E9BSI1); experiment: Leishmania donovani Ubiquitin Activating Enzyme (LdE1); assay type: functional; details: 30 µM
T1 sequence (whole entry): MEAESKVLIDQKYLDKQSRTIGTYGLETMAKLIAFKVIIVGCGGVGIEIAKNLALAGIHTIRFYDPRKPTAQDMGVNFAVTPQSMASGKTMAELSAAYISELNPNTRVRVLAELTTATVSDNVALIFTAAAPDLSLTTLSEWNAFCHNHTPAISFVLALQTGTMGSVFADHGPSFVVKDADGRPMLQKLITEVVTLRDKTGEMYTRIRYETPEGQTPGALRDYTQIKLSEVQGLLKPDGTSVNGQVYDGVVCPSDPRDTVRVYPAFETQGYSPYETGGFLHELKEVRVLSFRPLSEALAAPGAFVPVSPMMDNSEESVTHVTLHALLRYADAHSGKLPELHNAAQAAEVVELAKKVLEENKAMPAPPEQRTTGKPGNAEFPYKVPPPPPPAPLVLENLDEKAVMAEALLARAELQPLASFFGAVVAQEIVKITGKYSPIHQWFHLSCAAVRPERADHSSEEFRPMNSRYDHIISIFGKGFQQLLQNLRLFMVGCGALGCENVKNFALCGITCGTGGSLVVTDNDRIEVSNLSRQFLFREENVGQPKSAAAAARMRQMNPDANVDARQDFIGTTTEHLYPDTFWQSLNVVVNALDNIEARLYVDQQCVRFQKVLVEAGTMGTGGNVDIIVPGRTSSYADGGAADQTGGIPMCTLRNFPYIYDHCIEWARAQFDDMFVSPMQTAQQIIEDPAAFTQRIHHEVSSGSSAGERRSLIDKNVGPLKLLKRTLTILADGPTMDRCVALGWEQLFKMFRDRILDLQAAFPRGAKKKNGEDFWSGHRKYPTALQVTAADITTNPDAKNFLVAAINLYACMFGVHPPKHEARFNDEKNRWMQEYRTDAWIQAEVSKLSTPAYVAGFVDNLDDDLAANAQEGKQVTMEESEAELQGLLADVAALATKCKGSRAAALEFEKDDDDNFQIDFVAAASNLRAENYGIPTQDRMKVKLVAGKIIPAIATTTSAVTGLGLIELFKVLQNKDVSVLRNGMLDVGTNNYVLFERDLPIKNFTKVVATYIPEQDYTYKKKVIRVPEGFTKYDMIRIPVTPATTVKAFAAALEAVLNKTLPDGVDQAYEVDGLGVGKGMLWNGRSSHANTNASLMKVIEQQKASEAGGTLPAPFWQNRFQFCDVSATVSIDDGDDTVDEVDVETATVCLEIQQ

[3] = molecular target: AMP-activated protein kinase, AMPK (Homo sapiens) (UniProt P54646+O43741+P54619+Q9UGJ0+Q9Y478+Q13131+Q9UGI9); experiment: AMP-dependent Kinase enzyme assay. An in vitro enzyme assay that detects ADP turnover that is directly proportional to AMPK activity. This uses naive AMPK that is activated during the assay with MK-8722; assay type: functional; details: 30 µM
[4] = molecular target: Sialic acid-binding Ig-like lectin 9 (Homo sapiens) (UniProt Q9Y336); experiment: Hs-Siglec9 ALPHAscreen SOP 20170721; details: 10 µM
Sialic acid-binding Ig-like lectin 9 (Homo sapiens), sequence (Q9Y336 whole entry): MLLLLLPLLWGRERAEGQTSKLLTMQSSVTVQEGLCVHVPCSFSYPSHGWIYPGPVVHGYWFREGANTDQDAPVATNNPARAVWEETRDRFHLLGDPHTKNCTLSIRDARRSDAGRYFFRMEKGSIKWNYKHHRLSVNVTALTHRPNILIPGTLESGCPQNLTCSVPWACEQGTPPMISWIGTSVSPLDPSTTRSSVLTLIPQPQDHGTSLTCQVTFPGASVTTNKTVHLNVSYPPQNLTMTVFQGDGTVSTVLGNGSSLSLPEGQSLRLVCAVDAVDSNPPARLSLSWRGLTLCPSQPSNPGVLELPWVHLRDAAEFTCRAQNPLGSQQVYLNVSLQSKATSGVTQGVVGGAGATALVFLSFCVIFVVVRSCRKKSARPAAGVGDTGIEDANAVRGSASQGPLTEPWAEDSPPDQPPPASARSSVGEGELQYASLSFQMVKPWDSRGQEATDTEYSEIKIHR

[5] = tested on: Trypanosoma cruzi; experiment: Trypanosoma cruzi phosphomannomutase and mannose-1-phosphate guanylyltransferase assay; assay type: functional; details: 10 µM
[6] = molecular target: T2, Arginase-2, mitochondrial (Homo sapiens) (UniProt P78540); experiment: in vitro enzyme assay to detect the production of urea directly proportional to the activity of Arginase II; assay type: functional; details: 33.3 µM; note: in the data most compounds retested in dose-response had high values
T2 sequence (whole entry): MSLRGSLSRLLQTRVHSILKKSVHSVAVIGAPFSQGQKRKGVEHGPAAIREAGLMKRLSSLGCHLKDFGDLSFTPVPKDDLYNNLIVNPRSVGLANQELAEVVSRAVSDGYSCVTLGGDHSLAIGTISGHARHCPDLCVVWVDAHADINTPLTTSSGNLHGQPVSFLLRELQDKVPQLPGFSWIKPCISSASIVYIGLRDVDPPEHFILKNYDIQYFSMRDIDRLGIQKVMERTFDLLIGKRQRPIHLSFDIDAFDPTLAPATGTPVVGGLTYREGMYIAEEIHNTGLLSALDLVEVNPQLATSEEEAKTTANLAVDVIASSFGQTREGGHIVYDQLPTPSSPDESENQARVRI

[7] = molecular target: T3, Proteasome subunit beta (Trypanosoma cruzi) (UniProt O96673); experiment: Trypanosoma cruzi proteasome chymotrypsin-like activity (TcProtChymo) assay.; note: in the data most compounds retested in dose-response had high values; assay type: functional; details: 9.37 µM
T3 sequence (whole entry): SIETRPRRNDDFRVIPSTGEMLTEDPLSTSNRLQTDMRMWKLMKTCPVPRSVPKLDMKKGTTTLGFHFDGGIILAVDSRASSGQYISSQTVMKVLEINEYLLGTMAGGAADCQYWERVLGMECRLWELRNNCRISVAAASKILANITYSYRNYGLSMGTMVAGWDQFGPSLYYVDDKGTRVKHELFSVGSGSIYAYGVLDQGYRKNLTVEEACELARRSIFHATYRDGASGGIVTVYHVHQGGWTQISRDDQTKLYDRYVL

[8] = species: Homo sapiens; experiment: To identify inhibition of the IFN signalling (Jak-Stat) pathway via expression of an eGFP reporter gene under the control of an IFN-stimulated response element (ISRE) containing MxA promoter.; assay type: functional; details: 30 µM
[9] = molecular target: T4, Tyrosyl-tRNA synthetase, putative (Trypanosoma cruzi (strain CL Brener)) (UniProt Q4DSP6); experiment: Trypanosoma cruzi tyrosyl tRNA synthetase (TcYRS) _High Tyrosine SOP; assay type: functional; details: 30 µM; note: in the data most compounds retested in dose-response had high values
T4 sequence (whole entry): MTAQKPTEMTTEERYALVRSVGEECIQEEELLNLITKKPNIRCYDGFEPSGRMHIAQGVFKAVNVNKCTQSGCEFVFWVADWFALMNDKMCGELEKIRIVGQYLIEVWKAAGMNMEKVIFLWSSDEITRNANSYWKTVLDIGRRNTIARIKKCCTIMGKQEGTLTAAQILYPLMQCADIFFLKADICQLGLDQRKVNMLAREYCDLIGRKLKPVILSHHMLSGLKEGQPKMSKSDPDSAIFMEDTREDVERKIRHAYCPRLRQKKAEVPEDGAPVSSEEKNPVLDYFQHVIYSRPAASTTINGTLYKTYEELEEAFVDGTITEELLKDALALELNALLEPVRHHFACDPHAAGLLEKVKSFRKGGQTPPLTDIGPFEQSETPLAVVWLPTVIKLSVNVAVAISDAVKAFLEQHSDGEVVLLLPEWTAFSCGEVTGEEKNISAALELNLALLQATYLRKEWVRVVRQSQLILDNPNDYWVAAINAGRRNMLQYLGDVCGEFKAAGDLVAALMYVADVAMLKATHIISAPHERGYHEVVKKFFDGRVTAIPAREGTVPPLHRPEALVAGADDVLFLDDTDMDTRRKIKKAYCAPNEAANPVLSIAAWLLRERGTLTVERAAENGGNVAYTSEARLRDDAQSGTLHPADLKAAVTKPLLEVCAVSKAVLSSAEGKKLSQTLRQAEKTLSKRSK

[10] = molecular target: T4, Tyrosyl-tRNA synthetase, putative (Trypanosoma cruzi (strain CL Brener)); experiment: Trypanosoma cruzi tyrosyl tRNA synthetase (TcYRS) SOP; assay type: functional; details: 30 µM
[11] = molecular target: Chromo domain-containing protein 1 (Saccharomyces cerevisiae (strain ATCC 204508 / S288c) (Baker's yeast)) (UniProt P32657); experiment: ScCHD-1 Enzyme Inhibition Assay; assay type: functional; details: 30 µM; note: in the data most compounds retested in dose-response had high values
Chromo domain-containing protein 1 (Saccharomyces cerevisiae (strain ATCC 204508 / S288c) (Baker's yeast)), sequence (P32657 whole entry, the tested form may be a part): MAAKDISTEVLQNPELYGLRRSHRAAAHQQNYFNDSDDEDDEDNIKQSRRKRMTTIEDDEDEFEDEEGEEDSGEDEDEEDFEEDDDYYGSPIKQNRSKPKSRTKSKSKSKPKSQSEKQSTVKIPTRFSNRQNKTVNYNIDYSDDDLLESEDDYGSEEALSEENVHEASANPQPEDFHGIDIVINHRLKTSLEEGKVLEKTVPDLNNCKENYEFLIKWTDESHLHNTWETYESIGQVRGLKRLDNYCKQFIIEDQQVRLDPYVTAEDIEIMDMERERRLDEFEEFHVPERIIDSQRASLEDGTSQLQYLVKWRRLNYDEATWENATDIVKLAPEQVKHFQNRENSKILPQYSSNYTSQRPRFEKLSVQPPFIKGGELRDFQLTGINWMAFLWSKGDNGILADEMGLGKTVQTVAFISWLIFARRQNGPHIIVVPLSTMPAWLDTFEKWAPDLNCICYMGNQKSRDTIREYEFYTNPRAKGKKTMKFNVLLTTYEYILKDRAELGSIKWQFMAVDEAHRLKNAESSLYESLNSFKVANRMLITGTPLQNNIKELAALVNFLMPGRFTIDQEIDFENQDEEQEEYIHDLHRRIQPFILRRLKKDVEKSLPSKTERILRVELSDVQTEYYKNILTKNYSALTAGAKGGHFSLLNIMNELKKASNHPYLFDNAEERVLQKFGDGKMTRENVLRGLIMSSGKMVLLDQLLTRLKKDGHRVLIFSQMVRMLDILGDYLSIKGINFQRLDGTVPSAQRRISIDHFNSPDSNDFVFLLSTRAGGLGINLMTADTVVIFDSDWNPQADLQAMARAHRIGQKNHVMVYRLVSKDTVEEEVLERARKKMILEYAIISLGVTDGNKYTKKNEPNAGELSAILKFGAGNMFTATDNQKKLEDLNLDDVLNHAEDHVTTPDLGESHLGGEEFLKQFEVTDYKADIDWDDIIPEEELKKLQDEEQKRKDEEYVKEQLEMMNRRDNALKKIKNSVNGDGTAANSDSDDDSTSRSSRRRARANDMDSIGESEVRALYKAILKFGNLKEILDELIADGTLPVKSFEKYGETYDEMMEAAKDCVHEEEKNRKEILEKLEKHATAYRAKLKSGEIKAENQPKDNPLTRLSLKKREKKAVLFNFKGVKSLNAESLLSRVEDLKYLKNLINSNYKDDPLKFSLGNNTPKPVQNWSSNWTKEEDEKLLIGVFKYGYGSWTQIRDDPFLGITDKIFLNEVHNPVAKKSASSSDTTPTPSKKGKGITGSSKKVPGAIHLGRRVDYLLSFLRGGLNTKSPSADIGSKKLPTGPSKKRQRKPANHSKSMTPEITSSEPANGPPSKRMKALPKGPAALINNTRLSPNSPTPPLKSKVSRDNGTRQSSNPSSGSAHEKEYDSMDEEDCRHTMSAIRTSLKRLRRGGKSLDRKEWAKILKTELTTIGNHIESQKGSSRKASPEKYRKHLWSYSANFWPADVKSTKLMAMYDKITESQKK

Protein translocase subunit SecA (Escherichia coli (strain K12)), sequence (P10408 whole entry): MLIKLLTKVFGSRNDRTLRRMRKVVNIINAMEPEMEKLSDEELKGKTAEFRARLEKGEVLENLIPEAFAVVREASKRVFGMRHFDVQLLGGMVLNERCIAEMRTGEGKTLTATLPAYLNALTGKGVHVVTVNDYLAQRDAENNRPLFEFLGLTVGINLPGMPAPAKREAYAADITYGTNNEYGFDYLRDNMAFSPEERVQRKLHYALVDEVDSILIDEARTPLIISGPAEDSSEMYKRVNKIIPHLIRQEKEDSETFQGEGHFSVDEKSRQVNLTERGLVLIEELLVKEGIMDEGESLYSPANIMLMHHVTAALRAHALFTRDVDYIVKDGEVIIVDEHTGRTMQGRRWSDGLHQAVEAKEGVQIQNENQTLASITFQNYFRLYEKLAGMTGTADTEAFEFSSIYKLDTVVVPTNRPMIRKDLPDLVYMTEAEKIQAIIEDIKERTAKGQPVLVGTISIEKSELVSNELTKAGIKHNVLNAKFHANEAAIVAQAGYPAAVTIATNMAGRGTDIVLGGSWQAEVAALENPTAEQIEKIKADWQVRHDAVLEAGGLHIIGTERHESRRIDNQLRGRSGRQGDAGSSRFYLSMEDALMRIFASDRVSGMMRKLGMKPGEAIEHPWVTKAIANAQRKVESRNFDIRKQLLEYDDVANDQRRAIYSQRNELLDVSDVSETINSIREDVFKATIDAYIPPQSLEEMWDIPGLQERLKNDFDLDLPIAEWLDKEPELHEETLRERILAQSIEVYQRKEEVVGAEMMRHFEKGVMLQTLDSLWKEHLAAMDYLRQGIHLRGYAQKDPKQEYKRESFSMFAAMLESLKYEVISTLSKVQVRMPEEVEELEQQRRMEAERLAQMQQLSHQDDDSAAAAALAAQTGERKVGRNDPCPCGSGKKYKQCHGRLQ

Compound | Percent Effect [1] | Percent Effect [2] | Percent Effect [3] | Percent Effect [4] | Percent Effect [5] | Percent Effect [6] | Percent Effect [7] | Percent Effect [8] | Percent Effect [9] | Percent Effect [10] | Percent Effect [11]
COCc1nn(C(C)C)c2c1CCN(Cc1cccs1)C2 | -0.481% | 11% | 1.5% | 8.32% | 0.198% | -0.798% | 12.4% | -11.8% | 7.29% | 16.1% | -1.6%
N#CCCN(C(=O)CN1CCCC1C1CCCCC1)c1ccccc1 (stereo unspecified) | -2.43% | 0% | -4.92% | 3.65% | -1.56% | 2.5% | 15.1% | 17.1% | 12.9% | 8.54% | 0.924%
CC(O)CN1CCN(C(=O)c2ccc(Br)o2)CC1 (stereo unspecified) | -4.28% | 15.8% | 17.9% | -7.51% | -3.57% | 3.45% | 8.69% | 22.7% | 4.41% | 9.76% | -12.7%
CC(C)c1n[nH]c(C2CN(C(=O)c3csnn3)CCO2)n1 (stereo unspecified) | -2.56% | -7.89% | -6.16% | 6.92% | 4.58% | 1.08% | 0.592% | -2.95% | 3.45% | 6.17% | -3.21%
Cc1nn(C)c2cnn(CC(=O)NCCc3ccccc3)c12 | -4.41% | 6.67% | 5.28% | 4.15% | -2.16% | -12.5% | 13.3% | 1.66% | 5.29% | 17.9% | -8.21%
CS(=O)(=O)N1CC[C@H]2C[C@@H](C(=O)N3CCOCC3)O[C@@H]2C1 | -3.64% | -8% | 8.84% | 4.61% | -1.54% | -53.2% | 2.73% | -12.5% | -2.08% | -7.5% | 1.18%
CC(=O)c1cccc(OCC(=O)NS(=O)(=O)c2ccc(C)s2)c1 | -6.93% | 12.7% | -2.86% | 9.9% | 4.63% | -4.56% | 3.85% | -8.7% | 3.45% | 13.9% | -6.95%
Cc1cc2ccccc2n1CCC(=O)NCc1ncc[nH]1 | -2.35% | 14.9% | 6.43% | -8.05% | -4.74% | -1.16% | 15.6% | 13.5% | 11.8% | 16.9% | -9.55%
COc1cccc(C(=O)N2CCCC(c3cc(C)[nH]n3)C2)c1OC (stereo unspecified) | -3.02% | 10.8% | -3.74% | -1.79% | 8.4% | -2.81% | 11.7% | 17.4% | 4.43% | 16.1% | -5.21%
COc1ccc2c(c1)CCCN2Cc1nc2c(cnn2C)c(=O)[nH]1 | -3.64% | 20.2% | -9.32% | -0.208% | -2.36% | 2.28% | 3.52% | 3.6% | 9.36% | 16.5% | -5.55%
COc1ccc(CN2CCc3nc(C4CCCCN4C)ncc3C2)cc1 (stereo unspecified) | -0.233% | -8% | -0.187% | -0.354% | 3.54% | -2.1% | 28.3% | 11.8% | 21.3% | 26.9% | -1.3%
CNC(=O)c1cc2c(nc1NCC1CC1)CCN(c1ccncn1)CC2 | -4.02% | 1.33% | 11.9% | 4.48% | -1.57% | -4.05% | 9.61% | 35.2% | 1.06% | 0% | -5.29%
CCOc1ccccc1C1CCCN1 (stereo unspecified) | -5.25% | 7.89% | 2.38% | -2.36% | 1.27% | -7.1% | 15.4% | -5.78% | -1.06% | 2.6% | -7.12%
COc1ccc(C2=CCN(C(=O)CN(C)Cc3ccoc3)CC2)cc1 | -6.75% | 7.59% | -2.65% | 5.81% | 11.6% | -5.32% | 10.4% | 28.5% | 8.37% | 21.5% | -11.7%
CCOc1ccnc(N2CCN(C(=O)c3cc(Cl)c[nH]3)CC2)n1 | -4.52% | 12.7% | 0.626% | 5.17% | 1.98% | 0.38% | 2.54% | 0.798% | 9.36% | 21.5% | -5.03%
O=C(CO)N1C[C@H]2CC[C@@H]1CN(C1Cc3ccccc3C1)C2 | -5.84% | 5.41% | -17.8% | -1.59% | -1.86% | 1.74% | 5.75% | 3.96% | 1.07% | 8.64% | -4.67%
